# DT40 TDP1 CPT – qHTS for Inhibitors of human tyrosyl-DNA phosphodiesterase 1 (TDP1): qHTS in cells in presence of CPT; AID 686979, 2013; chicken DT40 Tdp1-/-;hTDP1 cells + 20 nM CPT, ATP luminescence, 48 h; 420,000 compounds, 12% hits; Potency, µM (highest dose often 46.2 µM), for inactives: top-dose activity change, negative = growth inhibition, actives largely listed as inhibitors; also: potency is read from the fitted curve at half-maximal effect; nearly all actives have a fitted effect of over 55% in size
#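 Chicken DT40 Tdp1-/- cells complemented with human TDP1, 400 cells/well, exposed to compounds plus 20 nM camptothecin for at least 48 h at 37 C; viability read as ATP content by CellTiter-Glo luminescence.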
# HT1080NT lethal – qHTS for induction of synthetic lethality in tumor cells producing 2HG: qHTS for the HT-1080-NT fibrosarcoma cell line. HT-1080-NT fibrosarcoma viability, CellTiter-Glo ATP luminescence, 48 h. Potency, µM (highest dose often 46.1 µM), without a hit: at the highest dose activity, negative = less viability, usual class: cytotoxic. 360,000 compounds, 1.6% hits. AID 686970, 2013;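 also: NT is the 2HG producing partner of a matched IDH1 knockdown line; potency is read from the fitted curve at half-maximal effect; 0% = DMSO-treated cells and -100% = media-only wells without cells; nearly all actives have a fitted effect of over 55% in size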
#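 Read-out is CellTiter-Glo luminescence after 10 minutes at room temperature, following 48 hours' compound treatment of HT-1080-NT cells (750 cells/well, RPMI, 5% FBS, 37 degrees C).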
# HT1080 IDH1KD tx – qHTS for induction of synthetic lethality in tumor cells producing 2HG: qHTS for the HT-1080-IDH1KD cell line; HT-1080 IDH1 knockdown viability, ATP luminescence, 48 h; Potency, µM (highest dose often 46.1 µM), for inactives: at the highest dose activity, negative = toxicity, most hits filed as cytotoxic; 360,000 compounds, 2% hits; AID 686971, 2013;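 also: potency is read from the fitted curve at half-maximal effect; 0% = DMSO wells and -100% = cell-free medium wells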
#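 Knockdown cells (IDH1KD HT-1080) received compounds 2 h after plating at 750 cells/well and were kept 48 h at 37 °C in 5% FBS RPMI. A CellTiter-Glo luminescence read gave % activity for curve fitting.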
# IL1B secr inh – qHTS for Inhibitors of Inflammasome Signaling: IL-1-beta AlphaLISA Primary Screen; THP-1 LPS/ATP IL-1B secretion, AlphaLISA, 16 h; hits give low values; activity change, % at 57.5 µM; AID 743279, 2014; 360,000 compounds, 4.7% hits; in the data active = activity change below about -50%; inconclusive = mostly about -30% to -49%
#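 Secreted IL-1B measured by AlphaLISA bead assay after 16 h compound exposure of THP-1 cells; compounds (final up to 57.5 uM) added 1 h before LPS (250 ng/mL) and ATP (1.25 mM) stimulation; lower signal means less secretion.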
# DT40 TDP1 no CPT – qHTS for Inhibitors of human tyrosyl-DNA phosphodiesterase 1 (TDP1): qHTS in cells in absence of CPT. AID 686978, 2013. 420,000 compounds, 15% hits. DT40 Tdp1-/- hTDP1 cells, no CPT, ATP luminescence, 48 h. Potency, µM (highest dose often 46.2 µM), for the others: at the highest dose activity change, negative = growth inhibition, actives largely listed as inhibitors; also: potency is read from the fitted curve at half-maximal effect; nearly all actives have a fitted effect of over 55% in size
#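 Stably hTDP1-transfected Tdp1-null chicken DT40 cells were treated with library compounds minus camptothecin and grown for at least 48 hr at 37 °C, after which cellular ATP was quantified by luminescence.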
# * hit, by the source's call; ? = inconclusive; · = no result given; ! = a repeat was not active; [ ] = dose if it differs, or a comment. Rows were chosen to be rich in hits. Some 19% of all compounds tested hit in one or more screens of this group. Unless noted, calls follow the shape of the dose curve; as a rule, active = well fitted curve in the direction sought with a large enough effect; inconclusive = small, poorly fitted or top-dose-only effect, or another doubt; inactive = no such curve, though single readings can be large; an effect the other way counts as inactive or inconclusive. Unless noted, % is scaled to controls: 0 for no effect and ±100 for the full control effect.
SMILES,DT40 TDP1 CPT,HT1080NT lethal,HT1080 IDH1KD tx,IL1B secr inh,DT40 TDP1 no CPT
CCc1cccc(CC)c1NS(=O)(=O)c1ccc2c(c1)CCN2C(=O)C1CC1,?,·,·,·,-28%
CCCC(O)(c1ccccc1)C(CN1CCOCC1)c1ccccc1 (stereo not given),21µM*,6%,12%,26,?
Cc1ccc(N(Cc2cccs2)C(=O)c2ccc(OC(C)C)cc2)cc1,21µM*,·,·,·,?
O=S(=O)(NCC1CCCO1)c1ccc(-c2ccc(Cl)cc2)cc1 (stereo not given),12µM*,-19%,-1%,6,13µM*
Cc1cccc(-n2c(-c3ccccc3)c[nH]c2=S)c1C,?,-4%,-8%,-4,12µM*
CCCCn1c(SCc2nc3ccccc3s2)nc2ccccc2c1=O,21µM*,4%,5%,0,8.2µM*
Cn1cc(/C=C/c2cc[n+](C)cc2)c2cc(Cl)ccc21,0.65µM*,-15%,?,-60*,0.73µM*
CCC(=O)N1CCN(c2ccc(NC(=O)c3ccc([N+](=O)[O-])o3)cc2)CC1,4.6µM*,6.5µM*,5.2µM*,-103*,21µM*
O=C(c1ccc(CN2CCc3ccccc3C2)cc1)N1CCN(c2ccccc2)CC1,13µM*,4%,2%,18,?
O=C(Cc1ccccc1)N1CCN(c2ccc([N+](=O)[O-])cc2)CC1,?,-7%,-11%,0,?
CCOc1ncccc1C(=O)Nc1ccc2nc(C)sc2c1,?,?,-27%,-5,18µM*
O=C1/C(=C/c2cccnc2)SC(=S)N1C1CCS(=O)(=O)C1 (stereo not given),10µM*,-24%,18µM*,-93*,9.2µM*
CCOC(=O)COc1ccc(C)cc1C(=O)c1ccn2nc(-c3ccc(F)cc3)cc2n1,16µM*,·,·,·,21µM*
CC1CCN(C2=C(NS(=O)(=O)c3ccccc3)C(=O)c3ccccc3C2=O)CC1,?,-27%,?,-74*,?
COc1ccc(N2CCN(C(=O)C(=O)c3cccc([N+](=O)[O-])c3)CC2)cc1,?,20%,20%,8,?
COc1ccc(OC)c(NC(=O)/C=C/c2ccc(S(=O)(=O)N3CCOCC3)cc2)c1,26µM*,-3%,1%,-1,?
COc1ccc(NC(=O)CC2C(=O)N(c3ccc(C)cc3)C(=O)N2Cc2cccnc2)cc1 (stereo not given),-27%,·,·,·,?
C#CCOCCOCCOCCNc1nc(N2CCN(C(=O)CCCCCCCCCCNC(=O)[C@@H](CCSC)n3cc(CCO)nn3)CC2)nc(N2CCN(C(=O)CCCCCCCCCCNC(=O)[C@H]([C@@H](C)CC)n3cc(CCCCN=C(N)N)nn3)CC2)n1,?,?,?,-104*,?
CCCCn1c(-c2ccsc2)nc2c1c(=O)[nH]c(=O)n2CCC,?,0%,7%,40,?
COc1ccc(-c2coc3c(C(=O)NCc4ccco4)cccc23)c(C)c1,18µM*,18µM*,?,-26,?
COCCCNC(=O)c1cc(-c2cccnc2)nc2ccccc12,-8%,5%,1%,26,-7%
CCCN1C(=O)/C(=C/c2ccc(C)s2)NC1=S,26µM*,-15%,-11%,13,-7%
O=[N+]([O-])c1ccc(OC(F)F)c(/C=N/n2cnnc2)c1,5.8µM*,-23%,?,32,6.5µM*
O=C(CCCN1C(=O)c2cccc3cccc(c23)C1=O)NCc1cccnc1,-3%,-19%,-8%,?,4%
CN(C)c1ccc(-c2ccc3ccccc3n2)cc1,-17%,·,·,·,-24%
SMILES,DT40 TDP1 CPT,HT1080NT lethal,HT1080 IDH1KD tx,IL1B secr inh,DT40 TDP1 no CPT
COc1ccc(-c2c(=O)n(OCc3nc4ccccc4[nH]3)c3ccccc3[n+]2[O-])cc1,0%,0%,-3%,-19,?
CCOc1ccc(NC(=O)N2CCC(c3nc4ccccc4[nH]3)CC2)cc1,10%,-18%,-10%,-12,-28%
NC(=O)C1CCN(C(=O)c2ccc3c(=O)n(Cc4ccco4)c(SCc4ccc([N+](=O)[O-])cc4)nc3c2)CC1,?,-5%,-3%,-19,?
Cc1ccc(OC/C(=N\O)C(C)(C)C)c([N+](=O)[O-])c1,-6%,-4%,-20%,-82*,-26%
CC(C)c1cccc(C(C)C)c1NC(=O)CN1C(=O)NC2(CCCCCCC2)C1=O,16%,3%,3%,-3,9%
COc1ccc(S(=O)(=O)N2CCN(C)CC2)cc1NC(=O)c1ccccc1,-10%,-9%,2%,12,-12%
Cc1ccccc1NC(=O)CN(C)S(=O)(=O)c1cccc2nsnc12,-6%,·,·,·,-26%
CC(C)(C)c1ccc(S(=O)(=O)N2CCN(C(=O)C3CCC3)CC2)cc1,8.2µM*,2%,1%,12,18µM*
O=C(COC(=O)c1ccc([N+](=O)[O-])s1)Nc1ccccc1,?,16%,20%,17,-12%
CCN(C(=O)C(C)OC(=O)C1C(C(=O)OC)=C(C)NC(C)=C1C(=O)OC)c1ccccc1 (stereo not given),-7%,15%,7%,-8,18%
Cc1ccc(SCC(=O)N2c3ccccc3Sc3ccccc32)cc1,?,-9%,-12%,-11,?
COc1ccc(C(=O)Nc2ccc3oc(-c4cccnc4)nc3c2)cc1OC,7.3µM*,24%,11%,?,?
COc1ccc(CCN2CCCC(CN(C)C(=O)c3ccoc3)C2)cc1 (stereo not given),5%,-2%,-5%,-26,15%
COC(=O)[C@]12CCCCC=C1N(Cc1ccc(Cl)cc1Cl)C(=O)[C@H](CC(=O)N1CCN(C(=O)C3CC3)CC1)C2,?,?,-29%,-16,?

# Source: PubChem BioAssay (National Center for Advancing Translational Sciences (NCATS))
